Data published in PubChem BioAssay (EPA / NIEHS).
Active and inactive are the calls of the source. Rule for the calls: active = hit-call score of the fitted dose curve at least 0.9, where 1 is the maximum; inactive = score below 0.9.

Columns and labels:
[1] = ATG_CRE_CIS: Attagene CIS-FACTORIAL HepG2 Assay for human cAMP Responsive Element (CRE) binding protein 3 (AID 2282926); conditions: HepG2 CRE cis-reporter, Attagene multiplexed mRNA; actives raise or lower the signal
How it was run: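 Multiplexed transcription-unit reporters transfected into HepG2; 24 h dosing; RT-PCR/capillary electrophoresis fluorescence read-out; bidirectional fit vs DMSO.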

[2] = ATG_CMV_CIS: Attagene CIS-FACTORIAL HepG2 Assay for human CMV (Internal Marker) (AID 2282928); conditions: HepG2 CMV promoter reporter, transcription factor profiling; actives raise or lower the signal;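 note: endpoint acts as a background internal control marker rather than a target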
How it was run: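 Cell system: HepG2, transiently transfected multiple reporter units under cis promoters. Exposure: 24 h. Detection: RT-PCR, FAM labeling, HpaI digestion, capillary electrophoresis. Analysis: bidirectional, DMSO baseline.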

[3] = ATG_DR4_LXR_CIS: Attagene CIS-FACTORIAL HepG2 Assay for human Liver X Receptor (LXR), DR4 submotif (AID 2282929); conditions: HepG2 Attagene DR4 cis-reporter, mRNA transcription; actives raise or lower the signal
How it was run: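 DR4 cis-reporter in HepG2, 24 h exposure. Detection: RT-PCR, 6-FAM labelling, CE fragment analysis. Endpoint fitted bidirectionally, DMSO = baseline.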

[4] = ATG_AP_1_CIS: Attagene CIS-FACTORIAL HepG2 Assay for human Activator Protein 1 (AP-1) (AID 2282931); conditions: HepG2 Attagene cis-factorial AP-1 reporter mRNA; actives raise or lower the signal
How it was run: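 Cis-regulated reporter units transiently expressed in HepG2 report endogenous transcription-factor activity. Signal: reporter mRNA at 24 h, via RT-PCR and fluorescent capillary electrophoresis. Endpoint derived by bidirectional fitting, DMSO as negative control.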

[5] = ATG_AP_2_CIS: Attagene CIS-FACTORIAL HepG2 Assay for human Activator Protein 2 (AP-2) (AID 2282932); conditions: HepG2 AP-2 cis-reporter, Attagene transcription factor profiling; actives raise or lower the signal
How it was run: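 Step one: transient transfection of HepG2 with reporter transcription units. Step two: 24 h chemical exposure. Step three: RNA extraction, RT-PCR, labelled fragment analysis by capillary electrophoresis; DMSO serves as baseline.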

[6] = ATG_BRE_CIS: Attagene CIS-FACTORIAL HepG2 Assay for human Bone Morphogenetic Protein (BMP) Response Element (BRE) (AID 2282933); conditions: HepG2 BMP response element reporter, Attagene transcription factor profiling; actives raise or lower the signal
How it was run: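 HepG2 cells transiently transfected with multiplexed cis-element reporter units were dosed with chemical for 24 h. Reporter mRNA was measured by RT-PCR with fluorescent labelling, HpaI digestion and capillary electrophoresis; bidirectional fitting relative to DMSO.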

[7] = target: Retinoic acid receptor alpha (Homo sapiens) (UniProt P10276); assay: ATG_DR5_RAR_CIS: Attagene CIS-FACTORIAL HepG2 Assay for human Retinoic Acid Receptor Alpha (RARE), DR5 submotif (AID 2282934); conditions: HepG2 Attagene cis-factorial RARE DR5 reporter, mRNA; actives raise or lower the signal;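 for AC50: reporter responds to endogenous RAR alpha beta and gamma in HepG2 not RARA alone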
How it was run: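 Reporter transcripts from a DR5-regulated unit, measured via RT-PCR plus capillary electrophoresis, reflect endogenous RAR activity in transiently transfected human HepG2 liver cells. Exposure lasted 24 h; gain or loss of signal scored against DMSO.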

[8] = target: CCAAT/enhancer-binding protein beta (Homo sapiens) (UniProt P17676); assay: ATG_C_EBP_CIS: Attagene CIS-FACTORIAL HepG2 Assay for human CCAAT/Enhancer Binding Protein (C/EBP) beta (AID 2282927); conditions: HepG2 Attagene cis-factorial transcription factor reporter; actives raise or lower the signal
How it was run: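 Endogenous C/EBPb-driven reporter transcripts measured in transfected human HepG2 cells at 24 h via RT-PCR and capillary electrophoresis of labelled fragments. Activity fitted in both directions relative to DMSO baseline.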

[9] = target: Aryl hydrocarbon receptor (Homo sapiens) (UniProt P35869); assay: ATG_Ahr_CIS: Attagene CIS-FACTORIAL HepG2 Assay for human Aryl Hydrocarbon Receptor (Ahr) (AID 2282930); conditions: HepG2 AhR cis-factorial reporter transcription; actives raise or lower the signal
How it was run: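 Reporter mRNA levels, quantified by RT-PCR and fluorescent capillary electrophoresis, reflect endogenous AhR transcriptional activity in HepG2 cells carrying transfected cis-promoter reporter constructs. Readout at 24 h post-dose; gain or loss fitted against DMSO baseline.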

Chain of Retinoic acid receptor alpha (Homo sapiens) (P10276 whole entry, looked up): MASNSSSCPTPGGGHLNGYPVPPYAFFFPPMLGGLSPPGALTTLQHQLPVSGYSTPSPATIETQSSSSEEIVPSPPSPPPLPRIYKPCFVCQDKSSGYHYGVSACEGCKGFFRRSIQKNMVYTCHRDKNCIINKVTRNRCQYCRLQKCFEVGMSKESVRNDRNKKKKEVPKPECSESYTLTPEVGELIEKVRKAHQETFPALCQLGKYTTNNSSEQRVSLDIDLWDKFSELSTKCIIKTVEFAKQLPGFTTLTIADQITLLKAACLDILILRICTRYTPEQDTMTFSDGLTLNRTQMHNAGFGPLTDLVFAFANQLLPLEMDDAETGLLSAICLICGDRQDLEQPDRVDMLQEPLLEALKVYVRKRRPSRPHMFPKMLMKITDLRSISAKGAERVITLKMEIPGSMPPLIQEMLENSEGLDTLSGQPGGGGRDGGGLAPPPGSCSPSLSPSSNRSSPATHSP
Chain of Aryl hydrocarbon receptor (Homo sapiens) (P35869 whole entry, looked up): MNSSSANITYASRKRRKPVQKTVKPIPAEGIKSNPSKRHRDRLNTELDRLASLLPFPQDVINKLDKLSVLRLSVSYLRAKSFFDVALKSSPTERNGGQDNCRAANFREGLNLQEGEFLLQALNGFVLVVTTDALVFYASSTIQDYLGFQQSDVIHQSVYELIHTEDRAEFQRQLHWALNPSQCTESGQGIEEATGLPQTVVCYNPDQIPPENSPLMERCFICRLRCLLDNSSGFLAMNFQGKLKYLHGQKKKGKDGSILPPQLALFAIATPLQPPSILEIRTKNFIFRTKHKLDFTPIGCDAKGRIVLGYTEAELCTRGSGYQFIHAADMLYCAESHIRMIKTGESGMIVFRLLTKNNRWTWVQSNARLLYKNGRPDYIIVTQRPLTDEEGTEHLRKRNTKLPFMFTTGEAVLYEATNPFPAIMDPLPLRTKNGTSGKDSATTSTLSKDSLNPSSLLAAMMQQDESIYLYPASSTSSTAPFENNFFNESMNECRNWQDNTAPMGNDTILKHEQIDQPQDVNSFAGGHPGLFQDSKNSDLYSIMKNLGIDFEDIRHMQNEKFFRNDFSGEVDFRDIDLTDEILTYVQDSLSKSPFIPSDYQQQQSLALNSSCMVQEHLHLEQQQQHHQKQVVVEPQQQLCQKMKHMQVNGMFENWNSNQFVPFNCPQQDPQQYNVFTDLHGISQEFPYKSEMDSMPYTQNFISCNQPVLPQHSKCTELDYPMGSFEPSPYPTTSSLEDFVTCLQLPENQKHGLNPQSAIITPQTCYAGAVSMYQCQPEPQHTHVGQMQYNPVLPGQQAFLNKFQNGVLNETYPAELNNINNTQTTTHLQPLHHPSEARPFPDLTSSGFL
Chain of CCAAT/enhancer-binding protein beta (Homo sapiens) (P17676 whole entry, looked up, the tested form may be a part): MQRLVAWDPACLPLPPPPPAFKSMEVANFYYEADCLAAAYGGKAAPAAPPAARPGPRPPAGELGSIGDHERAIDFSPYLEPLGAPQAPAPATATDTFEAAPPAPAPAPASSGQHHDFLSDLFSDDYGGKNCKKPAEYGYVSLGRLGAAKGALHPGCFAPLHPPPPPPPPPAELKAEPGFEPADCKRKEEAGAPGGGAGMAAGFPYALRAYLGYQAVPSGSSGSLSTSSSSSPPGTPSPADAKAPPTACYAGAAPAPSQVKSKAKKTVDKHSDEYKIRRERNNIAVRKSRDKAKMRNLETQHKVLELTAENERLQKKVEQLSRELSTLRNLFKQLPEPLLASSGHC

Row | Structure (SMILES) | outcome [1] | outcome [2] | outcome [3] | outcome [4] | outcome [5] | outcome [6] | outcome [7] | outcome [8] | outcome [9] | AC50 [3] | AC50 [2] | AC50 [6] | AC50 [7] | AC50 [1] | AC50 [4] | AC50 [9]
1 | CC(C)OC(=O)COc1ccc(Cl)cc1Cl | inactive | inactive | inactive | inactive | inactive | inactive | inactive | – | – | – | – | – | – | – | – | –
2 | CCOCOCC | inactive | inactive | inactive | inactive | inactive | inactive | inactive | – | – | – | – | – | – | – | – | –
3 | C[C@]12CC[C@H]3C(=CCc4cc(O)ccc43)[C@@H]1CCC2=O | inactive | inactive | inactive | inactive | inactive | inactive | inactive | inactive | inactive | – | – | – | – | – | – | –
4 | CN1CN(C)CN(C)C1 | inactive | inactive | – | inactive | inactive | inactive | inactive | inactive | – | 135 µM (active) | – | – | – | – | – | –
5 | CCc1ccc(C)nc1 | inactive | inactive | inactive | inactive | inactive | inactive | inactive | – | inactive | – | – | – | – | – | – | –
6 | Cc1cc(C)c(O)c(C(C)(C)C)c1 | inactive | – | inactive | inactive | inactive | inactive | inactive | inactive | inactive | – | 100 µM (active) | – | – | – | – | –
7 | CN(C)C(C)(C)CO | – | inactive | inactive | inactive | inactive | inactive | inactive | inactive | – | – | – | – | – | – | – | –
8 | OCCCC(F)(F)C(F)(F)C(F)(F)C(F)(F)C(F)(F)C(F)(F)C(F)(F)C(F)(F)F | – | inactive | inactive | inactive | inactive | – | – | – | inactive | – | – | 64.3 µM (active) | 22 µM (active) | – | – | –
9 | CCc1cc(Cc2cc(CC)c(N)c(CC)c2)cc(CC)c1N | – | – | – | – | inactive | inactive | – | inactive | inactive | 24.2 µM (active) | 6.64 µM (active) | – | 2.96 µM (active) | 33.4 µM (active) | 23.6 µM (active) | –
10 | O=C1C=CC(=O)N1c1ccc(Cc2ccc(N3C(=O)C=CC3=O)cc2)cc1 | – | inactive | – | inactive | inactive | – | – | inactive | inactive | 22.7 µM (active) | – | 51.2 µM (active) | 59.4 µM (active) | – | – | –
11 | CCCCC(CC)COC(=O)c1ccc(N(C)C)cc1 (configuration not stated) | – | – | – | – | inactive | – | inactive | – | – | 64.7 µM (active) | 53.9 µM (active) | 46.7 µM (active) | – | – | 61.7 µM (active) | –
12 | O=C1OC(=O)c2ccc3c4c(ccc1c24)C(=O)OC3=O | inactive | inactive | inactive | inactive | inactive | inactive | inactive | inactive | inactive | – | – | – | – | – | – | –
13 | CNS(=O)(=O)C(F)(F)C(F)(F)C(F)(F)C(F)(F)C(F)(F)C(F)(F)C(F)(F)C(F)(F)F | – | inactive | inactive | – | inactive | inactive | inactive | inactive | inactive | – | – | – | – | – | 13.7 µM (active) | –
14 | CCCCOC(=O)C(C)O (configuration not stated) | – | inactive | inactive | inactive | inactive | inactive | inactive | – | inactive | – | – | – | – | – | – | –
15 | NC(O)(C(F)(F)F)C(F)(F)F | inactive | inactive | inactive | inactive | inactive | inactive | inactive | inactive | – | – | – | – | – | – | – | 126 µM (active)
16 | OCC(O)CC(F)(F)C(F)(F)C(F)(F)C(F)(F)F (configuration not stated) | inactive | inactive | inactive | inactive | inactive | inactive | inactive | inactive | inactive | – | – | – | – | – | – | –
17 | FC(F)(F)C(F)(F)C(F)(F)C(F)(F)C(F)(F)C(F)(F)C(F)(F)CCI | inactive | inactive | inactive | inactive | inactive | inactive | inactive | inactive | inactive | – | – | – | – | – | – | –
18 | Cc1cc(=O)[nH]c(C(C)C)n1 | inactive | inactive | inactive | inactive | inactive | inactive | inactive | – | – | – | – | – | – | – | – | –
19 | NC(=O)C(F)(F)C(F)(F)C(F)(F)F | – | inactive | inactive | inactive | inactive | inactive | inactive | inactive | inactive | – | – | – | – | – | – | –
20 | CCn1c2ccccc2c2ccccc21 | inactive | – | inactive | – | inactive | – | – | inactive | inactive | – | 57.4 µM (active) | 159 µM (active) | 25.8 µM (active) | – | 164 µM (active) | –
21 | OC(O)C(F)(F)C(F)(F)F | inactive | – | – | – | inactive | inactive | inactive | – | – | 150 µM (active) | 117 µM (active) | – | – | – | 96 µM (active) | –
22 | CC(C)(C)c1cc(Cc2cc(C(C)(C)C)c(O)c(C(C)(C)C)c2)cc(C(C)(C)C)c1O | inactive | inactive | inactive | inactive | inactive | inactive | inactive | – | inactive | – | – | – | – | – | – | –
23 | C#CC(O)CCC (configuration not stated) | inactive | inactive | inactive | inactive | inactive | inactive | inactive | – | inactive | – | – | – | – | – | – | –
24 | CCCCOC(=O)[C@H](C)O | – | inactive | inactive | inactive | inactive | inactive | inactive | inactive | inactive | – | – | – | – | – | – | –
25 | Cc1ccc2c(c1)OCC(=O)CO2 | inactive | inactive | inactive | inactive | inactive | inactive | inactive | – | – | – | – | – | – | – | – | –
26 | NC(=O)C(F)(F)C(F)(F)C(F)(F)C(F)F | – | inactive | inactive | inactive | inactive | inactive | inactive | inactive | inactive | – | – | – | – | – | – | –
27 | OCCCc1cccnc1 | inactive | inactive | inactive | inactive | inactive | inactive | inactive | inactive | inactive | – | – | – | – | – | – | –
28 | CC(C)OC=O | inactive | inactive | inactive | inactive | inactive | inactive | inactive | inactive | inactive | – | – | – | – | – | – | –
29 | FC(F)(F)C(F)(F)C(F)(F)CC1CO1 (configuration not stated) | – | inactive | inactive | inactive | inactive | inactive | inactive | inactive | inactive | – | – | – | – | – | – | –
